From PubChem BioAssay (NCATS)

Assay: qHTS profiling of the MIPE4 collection as inhibitors of Plasmodium falciparum (DD2) proliferation (AID 743345)
Details: P. falciparum Dd2 in erythrocytes, SYBR Green DNA, 72 h; at 28.5 µM (top of the series) unless noted
How it was run: (§1)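 Parasite DNA was quantified by SYBR Green I fluorescence (ex 485, em 535 nm) after overnight lysis in saponin/Triton buffer at room temperature. Cultures at 0.3% parasitemia and 2.5% hematocrit were first exposed to compound for 72 h at 37 C; signals were normalised to artemisinin (0.29 uM) and vehicle wells.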

Structure (SMILES) | parasite growth remaining, % of DMSO control (lower = more inhibition)
COC1=C[C@@H]2[C@@H]3Cc4ccc(OC)c(O)c4[C@]2(CCN3C)CC1=O | 84.4%
COc1cccc2c1[C@]13CCN(CC4CC4)[C@H](C2)[C@]1(OC)CCC(=O)C3 | 102%
C[C@]12CC[C@H](O)CC1=CC[C@H]1[C@H]3CCC(=O)[C@@]3(C)CC[C@@H]12 | 97.4%
O=c1[nH]c2ccc(Cl)cc2c(N[C@@H]2CN3CCC2CC3)c1-c1nc2ccccc2[nH]1 | 5.74%

Assay: qHTS profiling of the MIPE4 collection as inhibitors of Plasmodium falciparum (DD2) proliferation (Rep 2) (AID 743346)
Details: P. falciparum Dd2 in erythrocytes, SYBR Green DNA, 72 h; at 28.5 µM (top of the series)
How it was run: as §1

Structure (SMILES) | parasite growth, % of control (lower = inhibition)
CC(=O)OCC1=C(C(=O)O)N2C(=O)[C@@H](N)[C@@H]2SC1 | 77.5%
CN[C@@H]1Cc2cccc3[nH]c(=O)n(c23)C1 | 82.7%
COc1ccc2c(c1)[C@]13CCCCC1C(C2)N(C)CC3 (some centres not stated) | 52.9%
C[C@H]([C@H](O)CCC(C)(C)O)[C@H]1CC[C@@]2(O)C3=CC(=O)[C@@H]4C[C@@H](O)[C@@H](O)C[C@]4(C)[C@@H]3CC[C@]12C | 93.3%
COC(=O)[C@@H](N)CCCN=C(N)N[N+](=O)[O-] | 82%
C[C@@H]1CC[C@@]2(OC1)O[C@H]1C[C@H]3[C@@H]4CC=C5C[C@@H](O[C@@H]6O[C@H](CO)[C@@H](O[C@@H]7O[C@@H](C)[C@H](O)[C@@H](O)[C@@H]7O)[C@H](O)[C@@H]6O[C@@H]6O[C@@H](C)[C@H](O)[C@@H](O)[C@@H]6O)CC[C@]5(C)[C@@H]4CC[C@]3(C)[C@@H]1[C@H]2C | 61.5%
C[C@]12Cc3cn[nH]c3C[C@@H]1CC[C@@H]1[C@H]2CC[C@@]2(C)[C@H]1CC[C@]2(C)O | 54.3%
C[C@@H]1CC[C@H]2[C@@H](C)C(=O)O[C@@H]3O[C@@]4(C)CC[C@H]1[C@]32OO4 | 7.78%
COC[C@H]1OC(=O)c2coc3c2[C@@]1(C)C1=C(C3=O)[C@@H]2CC[C@H](O)[C@@]2(C)C[C@@H]1OC(C)=O | 79.7%
C[C@]12CC[C@@H]3[C@@H](CCC4=CC(=O)CC[C@@H]43)[C@@H]1CC[C@@H]2OC(=O)CCc1ccccc1 | 56.3%
COc1cc([C@@H]2c3cc4c(cc3[C@@H](O)C3COC(=O)C32)OCO4)cc(OC)c1O (some centres not stated) | 64.3%
O=c1cccc2n1CC1CNC[C@H]2C1 | 53.7%
C[C@@H]1O[C@@H](O[C@@H]2C=C3CC[C@@H]4[C@@H](CC[C@]5(C)[C@H](c6ccc(=O)oc6)CC[C@@]45O)[C@@]3(C)CC2)[C@H](O)[C@H](O)[C@H]1O | 96.7%
CC(C)(O)C=CC(=O)[C@](C)(O)[C@H]1[C@H](O)C[C@]2(C)[C@@H]3CC=C4[C@@H](C=C(O)C(=O)C4(C)C)[C@]3(C)C(=O)C[C@@]12C | 21.6%
Cc1ccccc1-n1c(Cn2ncc3c(N)ncnc32)nc2cccc(C)c2c1=O | 37%
Cc1[nH]nc2ccc(-c3cncc(OC[C@@H](N)Cc4c[nH]c5ccccc45)c3)cc12 | 20.1%
Clc1ccccc1C(c1ccccc1)(c1ccccc1)n1cccn1 | 11.6%
C#C[C@]1(O)C=C[C@@H]2[C@@H]3CCC4=CC(=O)CC[C@@H]4[C@H]3CC[C@@]21CC | 26.2%
CN(C)[C@@H]1C(=O)C(C(N)=O)=C(O)[C@@]2(O)C(=O)C3=C(O)c4c(O)cccc4[C@@](C)(O)[C@H]3[C@H](O)[C@@H]12 | 32%
C[C@]12CC[C@H]3[C@@H](CCC4=CC(=O)CC[C@@]43C)[C@H]1CC[C@H]2OC(=O)CCC1CCCC1 | 18.3%
CC(=Cc1csc(C)n1)[C@@H]1C[C@H]2O[C@]2(C)CCC[C@H](C)[C@@H](O)[C@@H](C)C(=O)C(C)(C)[C@@H](O)CC(=O)O1 | 35.2%
COCC1(CO)C(=O)C2CCN1CC2 (configuration not stated) | 42%
O=C(N[C@H]1CN2CCC1CC2)c1ccc(Cl)cc1 | 31.9%
C[C@@H]1[C@H](O)[C@@H](C)C=CC=CCCC=CC=CC=CC=C[C@H](O[C@H]2O[C@@H](C)[C@H](O)[C@@H](N)[C@@H]2O)CC2O[C@](O)(C[C@@H](O)[C@H](O)CC[C@@H](O)C[C@@H](O)C[C@@H](O)CC(=O)O[C@H]1C)C[C@H](O)[C@H]2C(=O)O | 97.5%
CCOP(=O)(OCC)C(C)NC(=O)N(CCCl)N=O (configuration not stated) | 135%
CCC(=O)OC1CCC2C3CCC4=CC(=O)CC[C@@]4(C)C3CC[C@]12C (some centres not stated) | 125%
CC[C@@]1(O)C(=O)OCc2c1cc1n(c2=O)Cc2cc3ccccc3nc2-1 | 19.3%
CC1=C(O)C(=O)C=C2C1=CC=C1[C@@]2(C)CC[C@@]2(C)[C@@H]3C[C@](C)(C(=O)O)CC[C@]3(C)CC[C@]12C | 16.2%
